According to PubChem BioAssay (Tox21):
Inconclusive results are not listed. Active and inactive are the calls of the source. Unless noted, the call rests on the fitted dose curve; in most records, active means well fitted curve in the direction sought with a large enough effect in the repeat runs; inconclusive means weak or mixed curves; inactive means no such curve, though single readings can be large; an effect the other way counts as inactive or inconclusive.

Tests used:
[1] = qHTS assay to identify small molecule agonists of the RXR signaling pathway - cell viability counter screen (AID 1159529); further: nearly all actives have a fitted effect of over 50% in size; further: potency means the concentration at half of the fitted maximal effect
Outline: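 Luminescence from CellTiter-Glo (30 min, RT) measured viability in the same wells as the beta-lactamase reporter readout. Cells: GeneBLAzer RXR-alpha HEK 293T, 2% charcoal-stripped FBS. Compound exposure 16 hr, 37 C.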

[2] = qHTS assay to identify small molecule antagonists of the retinoid acid receptor (RAR) signaling pathway - cell viability counter screen (AID 1159551); further: nearly all actives have a fitted effect of over 35% in size
Outline: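 Cytotoxicity counter screen in C3RL4 cells: 6 h compound exposure with 1 uM retinol (final), viability from cellular ATP by luminescence.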

[3] = qHTS assay to identify small molecule antagonists of the estrogen related receptor (ERR) signaling pathway from Tox21 library - cell viability counter screen (AID 1224834); further: nearly all actives have a fitted effect of over 30% in size
Outline: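 Cytotoxicity of test substances is gauged in the same ERR cells used for the antagonist screen, after 17.5 h of compound treatment at 37 C, by CellTiter-Fluor fluorescence measured after 30 min.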

[4] = molecular target: Luciferin 4-monooxygenase (Photinus pyralis) (UniProt P08659); assay: qHTS assay to identify small molecule inhibitors of firefly luciferase (AID 1224835); further: nearly all actives have a fitted effect of over 25% in size; further: potency means the concentration at half of the fitted maximal effect
Sequence of Luciferin 4-monooxygenase (Photinus pyralis) (P08659 whole entry, looked up): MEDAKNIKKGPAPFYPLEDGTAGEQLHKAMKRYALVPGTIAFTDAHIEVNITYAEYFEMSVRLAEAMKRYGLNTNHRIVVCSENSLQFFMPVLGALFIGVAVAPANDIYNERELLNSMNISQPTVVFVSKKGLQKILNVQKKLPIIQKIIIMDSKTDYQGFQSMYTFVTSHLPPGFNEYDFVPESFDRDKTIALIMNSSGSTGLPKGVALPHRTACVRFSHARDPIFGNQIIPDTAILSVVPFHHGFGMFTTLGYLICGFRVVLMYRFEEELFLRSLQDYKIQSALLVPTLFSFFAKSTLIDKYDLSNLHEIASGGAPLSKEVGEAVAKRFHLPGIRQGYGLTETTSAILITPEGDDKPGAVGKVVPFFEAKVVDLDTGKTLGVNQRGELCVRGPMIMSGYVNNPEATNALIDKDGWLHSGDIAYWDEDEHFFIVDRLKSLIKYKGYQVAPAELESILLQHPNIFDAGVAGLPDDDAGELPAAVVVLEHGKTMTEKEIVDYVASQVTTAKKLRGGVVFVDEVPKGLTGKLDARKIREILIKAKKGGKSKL
Outline: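 Quantitative HTS format; KM concentrations of both substrates. Purified P. pyralis FLuc activity quantified from luminescence images.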

[5] = qHTS assay to identify small molecule agonists of the constitutive androstane receptor (CAR) signaling pathway - cell viability counter screen (AID 1224836); further: series mostly up to about 92 µM; nearly all actives have a fitted effect of over 45% in size
Outline: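 Viability read-out: CellTiter-Fluor fluorescence after 23 h compound exposure at 37 C/5% CO2 in double-stable HepG2-CYP2B6-hCAR cells, with PK11195 present at 0.75 uM final; compounds tested in 15-point titration.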

[6] = qHTS assay to identify small molecule antagonists of the constitutive androstane receptor (CAR) signaling pathway - cell viability counter screen (AID 1224837); further: series mostly up to about 92 µM; nearly all actives have a fitted effect of over 45% in size
Outline: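 Multiplexed cytotoxicity read-out for the CAR antagonist screen: double-stable HepG2-CYP2B6-hCAR cells co-treated with 50 nM CITCO (final) and compound over 15 concentrations, incubated 23 hr, then assessed by CellTiter-Fluor fluorescence.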

[7] = molecular target: Nuclear receptor subfamily 1 group I member 3 (Homo sapiens) (UniProt Q14994); assay: qHTS assay to identify small molecule antagonists of the constitutive androstane receptor (CAR) signaling pathway (AID 1224838); further: nearly all actives have a fitted effect of over 40% in size; further: potency means the concentration at half of the fitted maximal effect
Sequence of Nuclear receptor subfamily 1 group I member 3 (Homo sapiens) (Q14994 whole entry, looked up): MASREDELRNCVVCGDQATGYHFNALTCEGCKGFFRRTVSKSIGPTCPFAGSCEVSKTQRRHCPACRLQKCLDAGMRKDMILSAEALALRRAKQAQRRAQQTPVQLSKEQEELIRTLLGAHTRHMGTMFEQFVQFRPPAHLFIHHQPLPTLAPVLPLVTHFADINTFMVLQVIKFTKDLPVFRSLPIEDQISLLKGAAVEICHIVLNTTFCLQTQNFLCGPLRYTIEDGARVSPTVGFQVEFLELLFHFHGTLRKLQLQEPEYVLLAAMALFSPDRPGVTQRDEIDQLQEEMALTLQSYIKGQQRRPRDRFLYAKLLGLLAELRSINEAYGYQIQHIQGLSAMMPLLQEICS
Outline: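 Compounds were titrated across 15 concentrations onto HepG2 cells double-stably expressing hCAR and a CYP2B6-2.2kb reporter, together with 50 nM CITCO (final). After 24 h at 37 C, luciferase activity was measured by luminescence.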

[8] = molecular target: Nuclear receptor subfamily 1 group I member 3 (Homo sapiens) (UniProt Q14994); assay: qHTS assay to identify small molecule agonists of the constitutive androstane receptor (CAR) signaling pathway (AID 1224839);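 further: HepG2 cells stably carrying human CAR and a CYP2B6 luciferase reporter; series mostly up to about 92 µM; nearly all actives have a fitted effect of over 15% in size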
Outline: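 Luminescence read-out (ONE-Glo, 30 min, room temperature) from double-stable HepG2-CYP2B6-hCAR cells exposed 24 h to 15-point compound series in presence of 0.75 uM PK11195 final.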

[9] = qHTS assay to identify small molecule antagonists of the estrogen related receptor signaling pathway with the pleiotropic PPARgamma coactivator (PGC) from Tox21 10K library - cell viability counter screen (AID 1224840; active means well fitted cell-killing curve with a large enough effect in the repeat runs, not every such curve was filed as active; further: nearly all actives have a fitted effect of over 40% in size)
Outline: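 Step one, plate 2,000 PGC/ERR cells per well; step two, incubate 6 h at 37 C/5% CO2; step three, pin-transfer compounds; step four, incubate 17.5 h; step five, add CellTiter-Fluor and read fluorescence after 30 min.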

[10] = qHTS assay to identify small molecule agonists of the retinoic acid receptor (RAR) signaling pathway (AID 1159553)
Outline: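 Agonist activity was scored in C3RL4 cells bearing a retinoic acid response element luciferase construct. Cells were treated with compounds for 6 hr at 37 C, and luciferase signal was measured as luminescence.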

[11] = qHTS assay to identify small molecule antagonists of the estrogen related receptor signaling pathway with the pleiotropic PPARgamma coactivator (PGC) from Tox21 10K library (AID 1224841; call rule not given here; further: actives are mostly falling curves and most rising ones were filed inactive; nearly all actives have a fitted effect of over 50% in size; further: potency means the concentration at half of the fitted maximal effect)
Outline: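 Antagonism in this quantitative HTS is taken from loss of luciferase signal in PGC/ERR cells. Cells (2,000/well) are treated with compounds in DMSO after a 6 h settling period and read by One-Glo luminescence after 18 h.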

[12] = qHTS assay to identify small molecule agonists of the estrogen related receptor signaling pathway with the pleiotropic PPARgamma coactivator (PGC) from Tox21 10K library (AID 1224842); further: nearly all actives have a fitted effect of over 15% in size
Outline: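 PGC/ERR reporter cells (NTP line) were seeded 2,000 per well, rested 6 h at 37 C/5% CO2, then pin-dosed with compounds in DMSO for 18 h at 37 C; luciferase read by One-Glo luminescence after 30 min at room temperature.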

[13] = qHTS assay to identify small molecule antagonists of the estrogen related receptor (ERR) signaling pathway - cell viability counter screen (AID 1224818);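 further: series mostly up to about 46 µM; viability measured after 17.5 h of compound exposure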
Outline: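 Cells carrying the ERR pathway reporter were seeded and incubated for 6 hours before compound addition. After a 17.5-hour exposure at 37 C, live-cell protease activity was measured by CellTiter-Fluor fluorescence following 30 minutes of incubation.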

[14] = qHTS assay to identify small molecule antagonists of the estrogen related receptor signaling pathway with the pleiotropic PPARgamma coactivator (PGC) cell viability counter screen (AID 1224822;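 further: series mostly up to about 46 µM; viability read after 17.5 h compound exposure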)
Outline: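 Seed PGC/ERR cells (2,000/well); incubate 6 h at 37 C/5% CO2; pin-transfer compounds in DMSO; incubate 17.5 h at 37 C; add CellTiter-Fluor; after 30 min read fluorescence.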

[15] = qHTS assay to identify small molecule antagonists of the estrogen related receptor (ERR) signaling pathway (AID 1224819;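 further: luminescence from an ERR-driven luciferase reporter measured with One-Glo reagent; series mostly up to about 46 µM; nearly all actives have a fitted effect of over 50% in size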)
Outline: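 Compounds dissolved in DMSO were pin-transferred onto ERR cells that had been plated 6 h earlier, and cells were then incubated 18 h at 37 C; signal was luciferase luminescence via One-Glo.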

[16] = test system: estrogen-related receptor alpha (ERRalpha) with PGC-1alpha coactivator, human; assay: qHTS assay to identify small molecule antagonists of the estrogen related receptor signaling pathway with the pleiotropic PPARgamma coactivator (PGC) (AID 1224821; calls by dose curve;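 further: series mostly up to about 46 µM; lower luminescence signal means antagonism of PGC/ERR signalling; nearly all actives have a fitted effect of over 50% in size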)
Outline: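 Quantitative HTS for antagonism: PGC/ERR cells received compounds after 6 h attachment and were incubated 18 h at 37 C, with luminescence (One-Glo) as the endpoint.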

[17] = qHTS assay to identify small molecule agonists of the estrogen related receptor signaling pathway with the pleiotropic PPARgamma coactivator (PGC) (AID 1224823)
Outline: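 Cell-based luciferase assay in the NTP-supplied PGC/ERR line, 2,000 cells/well; 18 h compound exposure at 37 C, luminescence after One-Glo.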

[18] = qHTS assay to identify small molecule antagonists of the retinoic acid receptor (RAR) signaling pathway (AID 1159552; further: nearly all actives have a fitted effect of over 50% in size)
Outline: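 Luminescence from a RARE luciferase reporter in C3RL4 cells served as read-out. Cells received compounds together with 1 uM final retinol and incubated 6 hr at 37 C before detection reagent was added for 30 min at room temperature.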

Measured: Potency

FC(F)(Cl)C(F)(Cl)Cl
inactive: [1] | [2] | [3] | [4] | [5] | [6] | [7] | [8] | [9]

Nc1cccc2c(=O)[nH][nH]c(=O)c12
inactive: [2] | [10] | [4] | [5] | [6] | [7] | [8] | [12]
active: [1] 5.52 µM | [11] 61.4 µM

CC(C)(C(=O)O)c1ccc(C(O)CCCN2CCC(C(O)(c3ccccc3)c3ccccc3)CC2)cc1 (centres undefined)
inactive: [1] | [2] | [13] | [14] | [3] | [4] | [5] | [7] | [8] | [9]

O=C(Nc1ccccc1)c1cc([N+](=O)[O-])ccc1Cl
active: [11] 15.4 µM
inactive: [1] | [2] | [13] | [15] | [16] | [14] | [17] | [3] | [4] | [5] | [6] | [7] | [8] | [9]

O=C(OCCCCCOC(=O)c1ccccc1)c1ccccc1
inactive: [1] | [2] | [18] | [3] | [4] | [5] | [6] | [7] | [8] | [11]

O=c1[nH]nc(-c2ccc([N+](=O)[O-])o2)o1
inactive: [1] | [2] | [18] | [4] | [7]

O=c1[nH][nH]c2ccccc12
inactive: [1] | [2] | [10] | [3] | [4] | [5] | [6] | [8]
active: [7] 55.5 µM

CC(C)CCCCCOC(=O)CS
inactive: [1] | [2] | [18] | [3] | [4] | [5] | [6] | [7] | [8] | [9]

O=C(O)c1ccc2cc(O)ccc2c1
inactive: [1] | [2] | [18] | [3] | [5] | [6] | [7] | [8] | [9]
active: [4] 62.4 µM

C=CC(C)CCC=C(C)C (centres undefined)
inactive: [1] | [2] | [10] | [3] | [4] | [5] | [6] | [9]

COc1cc(CNC(=O)CCCC/C=C/C(C)C)ccc1O
inactive: [1] | [2] | [18] | [3] | [4] | [5] | [7] | [9]
